Targets with a hit are over-represented here; the source holds about 8,800 in all. About 0.5% of all pairs of compound and target were hits.
What was measured:
Assay in all cases: log2 fold change, soluble protein after heating vs DMSO (PISA); higher = thermal stabilisation; K562 lysate, 10 uM; active = over 0.2 and 3.5 SD of the protein, either way, in both replicates (recomputed)
[1] = compound: C#Cc1cccc(Nc2ncnc3cc(OCCOC)c(OCCOC)cc23)c1 [erlotinib]
Summary of the method: (§1)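 Log-two fold change in thermal stability relative to solvent controls is reported from duplicates. For each sample, crude K562 extract from dounce-homogenised pellets in PBS pH 7.4 with 1 mM MgCl2, at 1 mg/mL protein, was treated with 10 μM compound for 30 min. Aliquots heated for 3 min across 48°C-58°C were pooled, brought to 0.5% NP-40 at 4°C and cleared at 21,000xg for 90 min. The supernatant was quantified by TMTpro 16plex LC-MS/MS with channel sums equalised.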

[2] = compound: C/C(=N\NC(=O)C1=CC(=CC=C1)S(=O)(=O)N2CCOCC2)/C3=C(C=CC(=C3)Cl)O
Summary of the method: as §1

[3] = compound: C1=CC(=CC=C1C2=NC3=C(N2)C=C(C=C3)C(=O)N)OC4=CC=C(C=C4)Cl
Summary of the method: as §1

[4] = compound: C1=CC2=C(C=CC(=C2)/C=C\3/C(=O)NC(=NCC4=CC=CS4)S3)N=C1
Summary of the method: as §1

[5] = compound: C1=CC2=NC=CN=C2C=C1/C=C/3\C(=O)NC(=O)S3
Summary of the method: as §1

[6] = compound: C1=CC=C(C=C1)C2=NC(=C(N2)C3=CC=NC=C3)C4=CC(=C(C=C4)Cl)O
Summary of the method: as §1

[7] = compound: C1=CC=C2C(=C1)C3=NNC4=CC=CC(=C43)C2=O
Summary of the method: as §1

[8] = compound: C1CCN(C1)C(=O)NC2=CC=CC(=C2)NC3=NC=C(C(=N3)NCCC4=CN=CN4)Br
Summary of the method: as §1

[9] = compound: C1CN(CCC1(CC2=CC=C(C=C2)Cl)N)C3=NC=NC4=C3C=CN4
Summary of the method: as §1

[10] = compound: C1COCCN1CCN2C3=CC=CC=C3N=C2NC(=O)C4=CC(=CC=C4)[N+](=O)[O-] [IRAK-1-4 Inhibitor I]
Summary of the method: as §1

[11] = compound: C=CC(=O)N1CCC[C@@H](n2nc(-c3ccc(Oc4ccccc4)cc3)c3c(N)ncnc32)C1 [ibrutinib]
Summary of the method: as §1

[12] = compound: CC(=O)c1cnc2ccc(-c3cc(Cl)c(O)c(Cl)c3)nc2c1N[C@H]1CC[C@H](CN(C)C)CC1
Summary of the method: as §1

[13] = compound: CC(C)(C)Cn1c(N)nc2ccc(-c3[nH]c(C(C)(C)C)nc3-c3ccc(F)cc3)nc21 [ralimetinib]
Summary of the method: as §1

[14] = compound: CC(C)(O)CC(=O)NCCn1ccc2ncnc(Nc3ccc(Oc4cccc(C(F)(F)F)c4)c(Cl)c3)c21
Summary of the method: as §1

[15] = compound: CC(C)C1=C2N=C(C=C(N2N=C1)NCC3=CC=CC=C3)NCCCCCCN
Summary of the method: as §1

[16] = compound: CC1=C(C(CC(=O)N1)C2=CC=C(C=C2)C(F)(F)F)C(=O)NC3=C(C=C4C(=C3)C=NN4)F
Summary of the method: as §1

[17] = compound: CC1=C(C2=C(C=C1)C(=O)C3=CC=CC=C3N2CCCN)C
Summary of the method: as §1

[18] = compound: CC1=C(C=C(C=C1)NC(=O)C2=CC(=CC=C2)C(C)(C)C#N)NC3=CC4=C(C=C3)N=CN(C4=O)C
Summary of the method: as §1

[19] = compound: CC1=C(C=C(C=C1)NC(=O)C2=CC(=CC=C2)N(C)C)NC(=O)C3=CC=C(C=C3)O
Summary of the method: as §1

[20] = compound: CC1=CC=C(C=C1)SC2=C3C=C(SC3=CN=C2)C(=O)N
Summary of the method: as §1

Measured: log2 fold change

DHRS3 (UniProt O75911)
Chain of UniProt O75911 (O75911 whole entry, looked up): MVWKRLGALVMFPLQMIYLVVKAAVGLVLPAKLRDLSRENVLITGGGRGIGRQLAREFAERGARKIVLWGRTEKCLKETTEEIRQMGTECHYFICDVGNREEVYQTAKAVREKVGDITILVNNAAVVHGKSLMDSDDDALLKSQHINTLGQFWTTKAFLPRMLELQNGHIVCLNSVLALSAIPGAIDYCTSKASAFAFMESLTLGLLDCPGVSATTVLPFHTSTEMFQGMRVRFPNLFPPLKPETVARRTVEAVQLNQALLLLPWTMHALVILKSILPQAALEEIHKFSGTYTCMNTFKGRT
inactive: [1] 0.056 | [2] 0.08 | [3] 0.047 | [4] -0.008 | [5] -0.044 | [6] 0.03 | [7] -0.028 | [8] -0.007 | [9] 0.016 | [10] 0.046 | [11] 0.064 | [12] -0.07 | [13] 0.048 | [14] -0.023 | [15] 0.034 | [16] -0.001 | [17] -0.069 | [18] -0.015 | [19] -0.046 | [20] 0.045

CIAO2A (UniProt Q9H5X1)
Chain of UniProt Q9H5X1 (Q9H5X1 whole entry, looked up): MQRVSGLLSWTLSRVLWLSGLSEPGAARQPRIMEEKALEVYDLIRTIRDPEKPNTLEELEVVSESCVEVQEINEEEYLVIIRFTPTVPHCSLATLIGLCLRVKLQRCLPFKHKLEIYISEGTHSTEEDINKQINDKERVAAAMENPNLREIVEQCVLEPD
inactive: [1] -0.052 | [2] 0.029 | [3] 0.03 | [4] -0.056 | [5] -0.071 | [6] -0.025 | [7] -0.007 | [8] 0.04 | [9] 0.009 | [10] 0.032 | [11] 0.005 | [12] 0.044 | [13] 0.053 | [14] -0.034 | [15] 0.056 | [16] 0.032 | [17] -0.06 | [18] -0.026 | [19] -0.067 | [20] -0.02

DLG3 isoform 2 (UniProt Q92796)
Chain of UniProt Q92796 (Q92796 whole entry, looked up): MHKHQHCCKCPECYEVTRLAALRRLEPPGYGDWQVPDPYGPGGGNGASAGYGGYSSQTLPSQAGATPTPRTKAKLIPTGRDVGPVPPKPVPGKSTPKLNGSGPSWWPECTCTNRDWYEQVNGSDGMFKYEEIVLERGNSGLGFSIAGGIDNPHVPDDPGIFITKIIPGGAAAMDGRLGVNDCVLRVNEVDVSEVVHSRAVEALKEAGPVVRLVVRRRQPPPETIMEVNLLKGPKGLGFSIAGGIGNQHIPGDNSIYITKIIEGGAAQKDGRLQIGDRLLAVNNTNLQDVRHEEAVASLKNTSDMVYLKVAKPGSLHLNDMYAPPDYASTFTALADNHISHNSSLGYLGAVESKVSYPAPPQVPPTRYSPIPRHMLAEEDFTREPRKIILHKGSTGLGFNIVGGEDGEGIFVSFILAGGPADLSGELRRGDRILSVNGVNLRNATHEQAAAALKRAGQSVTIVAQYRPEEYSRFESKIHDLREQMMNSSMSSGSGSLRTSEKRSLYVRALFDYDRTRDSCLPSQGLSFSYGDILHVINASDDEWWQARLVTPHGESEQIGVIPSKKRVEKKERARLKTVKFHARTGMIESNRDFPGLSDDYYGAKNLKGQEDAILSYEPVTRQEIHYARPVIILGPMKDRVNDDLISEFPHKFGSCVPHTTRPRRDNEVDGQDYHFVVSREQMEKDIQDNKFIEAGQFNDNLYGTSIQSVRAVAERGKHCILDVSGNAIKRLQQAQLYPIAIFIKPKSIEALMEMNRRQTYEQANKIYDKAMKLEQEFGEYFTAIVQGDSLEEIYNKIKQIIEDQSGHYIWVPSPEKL
inactive: [1] -0.048 | [2] -0.085 | [3] 0.073 | [4] 0.002 | [5] -0.046 | [6] -0.012 | [7] -0.013 | [8] 0.019 | [9] -0.001 | [10] -0.056 | [11] 0.034 | [12] 0.009 | [13] 0.124 | [14] 0.042 | [15] -0.005 | [16] 0.055 | [17] -0.009 | [18] -0.023 | [19] -0.033 | [20] 0.024

CHML (UniProt P26374)
inactive: [1] -0.03 | [2] -0.031 | [3] 0.028 | [4] -0.026 | [5] -0.013 | [6] -0.021 | [7] -0.004 | [8] -0.033 | [9] -0.001 | [10] -0.012 | [11] -0.029 | [12] -0.017 | [13] -0.008 | [14] -0.004 | [15] -0.009 | [16] -0.012 | [17] 0 | [18] -0.003 | [19] -0.017 | [20] -0.006

CYCS (UniProt P99999)
Chain of UniProt P99999 (P99999 whole entry, looked up): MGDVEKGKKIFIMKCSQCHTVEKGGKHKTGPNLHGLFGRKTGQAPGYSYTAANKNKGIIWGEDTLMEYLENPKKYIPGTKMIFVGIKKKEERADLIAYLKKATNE
inactive: [1] -0.022 | [2] -0.121 | [3] -0.019 | [4] -0.006 | [5] 0.003 | [6] 0.008 | [7] 0.02 | [8] 0.011 | [9] 0.002 | [10] -0.005 | [11] 0.027 | [12] 0.024 | [13] 0 | [14] 0.004 | [15] -0.016 | [16] -0.05 | [17] -0.005 | [18] 0.012 | [19] -0.015 | [20] 0.031

CPT1A (UniProt P50416)
Chain of UniProt P50416 (P50416 whole entry, looked up): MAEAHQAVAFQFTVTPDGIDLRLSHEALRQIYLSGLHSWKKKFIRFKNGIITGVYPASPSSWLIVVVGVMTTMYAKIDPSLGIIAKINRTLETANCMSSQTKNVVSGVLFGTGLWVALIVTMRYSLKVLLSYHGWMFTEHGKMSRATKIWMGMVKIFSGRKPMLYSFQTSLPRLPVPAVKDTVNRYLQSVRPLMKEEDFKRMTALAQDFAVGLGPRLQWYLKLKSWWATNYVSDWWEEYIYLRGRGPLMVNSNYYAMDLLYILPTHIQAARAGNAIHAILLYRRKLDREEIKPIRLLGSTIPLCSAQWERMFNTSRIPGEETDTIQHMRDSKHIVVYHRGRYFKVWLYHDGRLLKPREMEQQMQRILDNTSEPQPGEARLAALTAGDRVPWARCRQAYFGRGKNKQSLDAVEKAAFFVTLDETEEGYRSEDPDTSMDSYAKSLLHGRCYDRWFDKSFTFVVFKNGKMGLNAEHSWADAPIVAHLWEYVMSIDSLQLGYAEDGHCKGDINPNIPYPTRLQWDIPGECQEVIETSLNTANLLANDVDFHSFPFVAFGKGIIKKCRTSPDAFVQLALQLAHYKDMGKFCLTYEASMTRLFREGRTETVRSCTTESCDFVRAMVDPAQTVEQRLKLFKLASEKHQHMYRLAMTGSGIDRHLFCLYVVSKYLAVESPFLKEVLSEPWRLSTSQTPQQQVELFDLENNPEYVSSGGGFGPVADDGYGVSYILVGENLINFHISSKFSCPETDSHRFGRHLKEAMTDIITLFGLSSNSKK
inactive: [1] -0.029 | [2] -0.034 | [3] 0.01 | [4] -0.001 | [5] -0.05 | [6] 0.002 | [7] 0.011 | [8] -0.036 | [9] 0.024 | [10] -0.008 | [11] 0.042 | [12] -0.021 | [13] -0.016 | [14] 0.008 | [15] -0.026 | [16] -0.009 | [17] -0.041 | [18] -0.05 | [19] -0.008 | [20] 0.017

DNM2 (UniProt P50570)
Chain of UniProt P50570 (P50570 whole entry, looked up): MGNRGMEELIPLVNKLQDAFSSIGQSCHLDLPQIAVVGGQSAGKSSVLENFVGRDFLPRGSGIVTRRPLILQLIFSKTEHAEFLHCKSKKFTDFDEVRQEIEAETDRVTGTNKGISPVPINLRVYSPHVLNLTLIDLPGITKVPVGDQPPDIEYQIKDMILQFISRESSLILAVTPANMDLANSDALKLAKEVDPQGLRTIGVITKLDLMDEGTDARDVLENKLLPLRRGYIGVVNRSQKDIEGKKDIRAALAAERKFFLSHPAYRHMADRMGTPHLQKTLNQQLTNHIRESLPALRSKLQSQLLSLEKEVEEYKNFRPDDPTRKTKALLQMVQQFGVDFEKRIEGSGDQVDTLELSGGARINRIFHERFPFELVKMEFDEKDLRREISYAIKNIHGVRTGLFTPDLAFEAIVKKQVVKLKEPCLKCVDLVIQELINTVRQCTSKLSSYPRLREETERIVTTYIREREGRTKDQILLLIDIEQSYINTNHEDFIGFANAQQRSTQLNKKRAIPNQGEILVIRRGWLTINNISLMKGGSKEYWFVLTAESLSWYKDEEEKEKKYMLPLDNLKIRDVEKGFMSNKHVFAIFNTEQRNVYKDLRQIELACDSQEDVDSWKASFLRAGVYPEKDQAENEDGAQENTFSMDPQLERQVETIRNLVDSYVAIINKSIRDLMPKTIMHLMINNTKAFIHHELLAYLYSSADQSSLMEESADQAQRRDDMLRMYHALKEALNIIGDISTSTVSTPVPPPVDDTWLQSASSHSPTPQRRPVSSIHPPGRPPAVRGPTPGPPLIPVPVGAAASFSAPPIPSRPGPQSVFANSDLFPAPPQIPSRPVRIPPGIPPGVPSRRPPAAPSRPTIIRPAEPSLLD
inactive: [1] 0.045 | [2] -0.009 | [3] 0.049 | [4] 0.013 | [5] 0.029 | [6] 0.003 | [7] -0.049 | [8] -0.022 | [9] -0.008 | [10] 0 | [11] 0.014 | [12] 0 | [13] 0.013 | [14] 0.013 | [15] 0.018 | [16] 0.011 | [17] 0.024 | [18] -0.016 | [19] 0.006 | [20] 0.004

CKAP5 (UniProt Q14008)
Chain of UniProt Q14008 (Q14008 whole entry, looked up): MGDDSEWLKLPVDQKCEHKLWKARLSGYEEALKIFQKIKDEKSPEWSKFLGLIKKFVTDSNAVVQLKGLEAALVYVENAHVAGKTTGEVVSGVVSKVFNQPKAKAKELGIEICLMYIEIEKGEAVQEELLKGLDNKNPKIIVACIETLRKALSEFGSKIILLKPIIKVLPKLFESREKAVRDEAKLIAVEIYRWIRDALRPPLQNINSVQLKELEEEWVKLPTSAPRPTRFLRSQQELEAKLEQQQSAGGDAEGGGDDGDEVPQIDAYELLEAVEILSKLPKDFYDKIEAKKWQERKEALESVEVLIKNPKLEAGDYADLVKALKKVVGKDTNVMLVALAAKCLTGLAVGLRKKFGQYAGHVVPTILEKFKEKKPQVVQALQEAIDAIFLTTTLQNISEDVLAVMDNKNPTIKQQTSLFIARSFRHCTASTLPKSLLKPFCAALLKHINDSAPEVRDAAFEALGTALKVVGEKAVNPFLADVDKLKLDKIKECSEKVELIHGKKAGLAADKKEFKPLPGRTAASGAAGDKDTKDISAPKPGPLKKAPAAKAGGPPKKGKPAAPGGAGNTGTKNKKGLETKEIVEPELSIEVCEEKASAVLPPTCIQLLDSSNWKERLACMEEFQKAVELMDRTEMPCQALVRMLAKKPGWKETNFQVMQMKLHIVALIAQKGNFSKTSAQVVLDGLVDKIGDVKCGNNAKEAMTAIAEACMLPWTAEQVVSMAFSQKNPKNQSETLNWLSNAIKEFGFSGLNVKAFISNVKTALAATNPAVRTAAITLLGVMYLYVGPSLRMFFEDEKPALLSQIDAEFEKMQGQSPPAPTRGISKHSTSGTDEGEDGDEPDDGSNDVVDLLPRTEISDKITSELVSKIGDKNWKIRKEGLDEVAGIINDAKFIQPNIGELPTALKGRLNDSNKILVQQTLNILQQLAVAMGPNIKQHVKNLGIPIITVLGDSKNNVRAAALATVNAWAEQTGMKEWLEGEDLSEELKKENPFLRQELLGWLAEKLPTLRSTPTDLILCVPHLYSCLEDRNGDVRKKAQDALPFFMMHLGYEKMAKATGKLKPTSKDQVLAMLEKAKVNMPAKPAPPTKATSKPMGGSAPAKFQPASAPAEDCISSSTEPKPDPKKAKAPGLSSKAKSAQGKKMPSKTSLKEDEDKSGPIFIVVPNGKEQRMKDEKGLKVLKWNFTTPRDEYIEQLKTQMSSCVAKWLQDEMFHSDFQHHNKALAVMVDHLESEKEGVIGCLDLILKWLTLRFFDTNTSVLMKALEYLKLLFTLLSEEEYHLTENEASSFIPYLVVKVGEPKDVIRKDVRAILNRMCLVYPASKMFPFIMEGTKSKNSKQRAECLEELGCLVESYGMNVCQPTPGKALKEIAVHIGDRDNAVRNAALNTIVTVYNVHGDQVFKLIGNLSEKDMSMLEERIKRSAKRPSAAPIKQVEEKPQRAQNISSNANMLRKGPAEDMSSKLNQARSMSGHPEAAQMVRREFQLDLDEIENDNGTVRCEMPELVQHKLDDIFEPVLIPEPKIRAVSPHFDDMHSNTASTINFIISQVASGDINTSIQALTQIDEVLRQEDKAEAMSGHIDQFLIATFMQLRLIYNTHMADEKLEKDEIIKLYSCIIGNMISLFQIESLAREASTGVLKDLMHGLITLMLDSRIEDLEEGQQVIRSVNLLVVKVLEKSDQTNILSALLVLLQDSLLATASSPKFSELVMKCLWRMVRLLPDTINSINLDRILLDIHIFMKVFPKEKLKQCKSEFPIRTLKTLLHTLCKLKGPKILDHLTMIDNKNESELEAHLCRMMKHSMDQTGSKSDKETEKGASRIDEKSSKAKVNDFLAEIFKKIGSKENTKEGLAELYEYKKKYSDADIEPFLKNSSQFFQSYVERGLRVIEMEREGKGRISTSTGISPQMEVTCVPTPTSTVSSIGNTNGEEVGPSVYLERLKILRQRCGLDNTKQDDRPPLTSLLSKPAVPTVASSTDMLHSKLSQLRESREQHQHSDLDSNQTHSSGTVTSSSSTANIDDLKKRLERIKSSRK
inactive: [1] 0.018 | [2] 0.003 | [3] 0.005 | [4] -0.01 | [5] -0.009 | [6] 0.002 | [7] -0.055 | [8] -0.015 | [9] 0.004 | [10] 0.001 | [11] -0.024 | [12] -0.008 | [13] 0.015 | [14] -0.012 | [15] -0.007 | [16] 0.007 | [17] 0.005 | [18] -0.013 | [19] 0.023 | [20] 0.006
